Only a selection was taken, and hits are over-represented in it overall.
Dicer processing – inhibitors of Dicer pre-microRNA processing, primary screen, biochemical, cat-ELCCA, chemiluminescence; Endoribonuclease Dicer (Homo sapiens), Q9UPY3; cat-ELCCA pre-miR-21 Dicer processing; active compounds read high; z-score at 25 µM; 47,000 compounds, 6% hits; AID 1347074, 2019; in the data active = z-score above about 3, passing the limit was not always enough;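 also: higher signal means more uncleaved substrate so more Dicer inhibition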
Large screens that a line does not name were inactive.

CCOC(=O)NC(=S)Nc1ccc(F)cc1	Dicer processing 6.7
NNC(=O)c1[nH]ncc1-c1ccc(Cl)cc1Cl	none
CC(C)(C)c1ccc(-c2nnc3sc(-c4cnccn4)nn23)cc1	none
CC(=O)/C(C=Nc1cc(C)on1)=C(\C)O	none
Cn1ncc2c(NNS(=O)(=O)c3ccccc3)ncnc21	none
COC(=O)CC(=O)NC(CSC(=O)Nc1ccc(Cl)cc1)C(=O)OC (stereo unspecified)	none
Cc1ccsc1CNC(=O)CCC(=O)O	none
O=C(Oc1c(-c2ccccc2)c(=O)n2c3c(cccc13)CC2)c1cccs1	Dicer processing 3.96
Cc1ccc(S(=O)(=O)n2c(=O)sc3ccccc32)cc1	none
O=C(CC(Sc1ccc(C(F)(F)F)cn1)C(=O)O)c1ccc(Br)cc1 (stereo unspecified)	none
COC(=O)c1cnc(Sc2n[nH]c(-c3ccccc3)n2)c([N+](=O)[O-])c1	none
O=C(Nc1ccc(Cl)cc1)n1nccc1C(c1ccccc1)c1ccccc1	none
CSc1nc2ccccc2c(=O)n1CCc1ccccc1	none
Cc1cc2n(n1)C(/C=C\c1ccccc1)Nc1c(C)cccc1-2 (stereo unspecified)	Dicer processing 6
NC(CCCP(=O)(O)O)C(=O)O (stereo unspecified)	Dicer processing 3.2
Clc1ccc(-c2nc3cc(NCc4cccs4)ccc3o2)cc1	none
Cc1ccc(N2C(=O)CC(=O)N(c3ccc(C)c(C)c3)C2=S)cc1C	none
Cc1ccc(S(=O)(=O)NNC(=O)CSc2ncnc3scc(C)c23)cc1	none
COc1cc(C2C(C(=O)OCC3CCCO3)=C(C)NC3=C2C(=O)CC(c2cccs2)C3)ccc1O (stereo unspecified)	none
CCOC(=O)C(Sc1ncnc2sc3c(c12)CCCC3)C(C)=O (stereo unspecified)	none
CCCN1C(=O)C(O)(CC(=O)c2c(C)coc2C)c2ccccc21 (stereo unspecified)	none
CCN(c1cccc2ccccc12)S(=O)(=O)c1ccccc1	none
O=C1OC(c2ccc(Cl)cc2)c2ccccc21 (stereo unspecified)	none
S=C(N/N=C/c1ccccc1)Nc1ccccc1	none
Cc1cccc(Nc2nc(-c3c(C)nc4ccccn34)cs2)c1	Dicer processing 4.62
COc1ccccc1C1C(C(=O)OCC2CCCO2)=C(C)NC2=C1C(=O)CCC2 (stereo unspecified)	none
COc1cc(C2C3=C(CCCC3=O)Nc3nc(SCc4ccccc4F)[nH]c(=O)c32)ccc1O (stereo unspecified)	none
COc1cccc(CN2CCN(Cc3c[nH]c4ccccc34)CC2)c1OC	Dicer processing 3.4
COc1ccc(/C(O)=C2/C(=O)C(=O)N(CCCN3CCOCC3)C23C(=O)N(C)c2ccccc23)cc1 (stereo unspecified)	none
O=[N+]([O-])/C=C/c1cc2sccc2s1	none
CCOC(=O)CC1=Nn2c(nnc2-c2cc(Cl)cc(Cl)c2)SC1	none
COc1ccc(C2Nc3c(C)cccc3-c3cc(C)nn32)c(OC)c1 (stereo unspecified)	none
O=C(NCc1c(F)cccc1Sc1ccc(Cl)cc1)Nc1ccc(Cl)cc1	none
O=C(Cn1cncn1)c1ccccc1Cl	none
O=C(O)c1ccc(S(=O)(=O)Nc2cccnc2)cc1	none
N=c1scc(-c2ccc(Cl)cc2)n1-c1cccc(C(F)(F)F)c1	none
CC(=O)CSc1sc(C(C)=O)c(-c2ccccc2)c1C#N	none
Cc1nn2c(=O)c(NC(=O)c3ccc(F)cc3)cnc2s1	none
CCOC(=O)c1c(C)n(CCO)c2ccc(O)cc12	none
Cc1nn(C)c(C)c1NC(=O)CCSc1nc(-c2ccco2)cc(C(F)(F)F)n1	Dicer processing 3
CCOC(=O)/C(C#N)=C1\SCC(C)(O)N1c1c(F)cccc1F (stereo unspecified)	none
Cc1ccc(C(=O)CSCC(=O)c2ccc(C)cc2)cc1	none
O=c1c2c(-c3ccc([N+](=O)[O-])cc3)onc2n(-c2ccccc2)c(=O)n1-c1ccccc1	none
CN(C)c1ccc(NC2CC(=O)N(c3ccccc3)C2=O)cc1 (stereo unspecified)	none
O=C1C2=C(C(c3ccccc3)=NCCN2)C(c2ccccc2F)N1c1ccccc1 (stereo unspecified)	none
O=C1c2ccccc2S(=O)(=O)N1c1ccc(F)cc1	none
CCc1nc(N)nc2c1C(=O)CC(C)(C)C2	none
Cc1ccc(S(=O)(=O)NC(=O)NC2Cc3ccccc3C2)cc1	none
Cc1ccccc1CN1C(=O)C(O)(CC(=O)c2ccccn2)c2cc(Cl)ccc21 (stereo unspecified)	none
CCC(=O)c1ccc(-c2ccccc2F)cc1	none
COc1ccc(/C=N/NC(=O)c2sc(=S)n(-c3ccccc3)c2N)cc1	none
O=C1C(=O)N(CCCN2CCOCC2)C(c2ccco2)/C1=C(\O)c1ccccc1 (stereo unspecified)	none
CCOC(=O)CSc1nc2c(c(=O)[nH]1)C1(CCCCC1)Cc1ccccc1-2	none
Cc1cccc(Cl)c1/C=N/NC(N)=S	none
Cc1c(C)c(C)c(C(=O)C2CCN(S(=O)(=O)c3ccc(F)cc3F)CC2)c(C)c1C	none
CN(C)C(=O)COc1ccc2ccccc2c1	none
CN(C)S(=O)(=O)c1ccc(/C(O)=C2\C(=O)C(=O)N(CCN3CCOCC3)C2c2ccco2)cc1 (stereo unspecified)	none
CC(=O)n1nccc1-c1cc(-c2ccccc2)no1	none
CCCC1C(C#N)=C(N)Oc2n[nH]c(CC(=O)OCC)c21 (stereo unspecified)	none
COc1ccc(C2CC(=O)C3=C(C2)Nc2ccccc2NC3c2ccc(F)c(Br)c2)cc1 (stereo unspecified)	Dicer processing 5.2
CCOC(=O)/C(C#N)=C/c1cc(OC)ccc1OC	none
O=C(Nc1ccc(S(=O)(=O)NC23CC4CC(CC(C4)C2)C3)cc1)c1ccc(Cl)cc1	none
Cc1cc2n(n1)C(c1ccccc1O)Nc1ccccc1-2 (stereo unspecified)	none
CCOC(=O)c1c(NC(=O)CSc2nnc(C)c(=O)[nH]2)sc2c1CCCC2	Dicer processing 3.3
CCOC(=O)C1CCN(S(=O)(=O)c2ccc(Br)cc2)CC1	none
COC(=O)C1=C(C)NC2=C(C(=O)CC(c3ccccc3)C2)C1c1ccc(Br)cc1 (stereo unspecified)	none
CCSCCOC(=O)C1=C(C)NC2=C(C(=O)CCC2)C1c1ccccc1OCc1ccccc1 (stereo unspecified)	Dicer processing 6
CC12CN3CC(C)(CN(C1)C3c1ccccc1O)C2=O (stereo unspecified)	none
Cc1ccc(C2N3CC4(C)CN2CC(C)(C3)C4)cc1 (stereo unspecified)	Dicer processing 3.03
CCCCCc1c(O)nc(SCCN2CCOCC2)n(-c2ccccc2)c1=O	Dicer processing 3.3
Clc1ccc(Cn2c(-c3cncs3)nc3ccccc32)cc1	none
CCCCc1ccc(C(=O)CCC(=O)O)cc1	none
Cc1ccc(CN2C(=O)C(O)(CC(=O)c3ccncc3)c3cc(Cl)ccc32)cc1 (stereo unspecified)	Dicer processing 5
CSC(=Nc1ccccc1F)N1CCCCC1	Dicer processing 4.8
COC(=O)c1ccc(N2C(=O)CC(N3CCN(C)CC3)C2=O)cc1 (stereo unspecified)	none
O=C(O)c1ccc(N2C(=O)C3CCCCC3C2=O)cc1Cl (stereo unspecified)	none
Cc1ccc(O)c(C(=O)NNC(=S)Nc2ccccc2C(F)(F)F)c1	none
O=C(C1CC1)N1c2ccccc2Sc2ccccc21	none
CCCN1C(=O)C(O)(CC(=O)c2c(C)n[nH]c2C)c2cc(Br)ccc21 (stereo unspecified)	Dicer processing 3.2
Cc1ccc2c(c1)CCCN2CC(=O)Nc1ccc(Cl)cc1C(=O)NCc1cccs1	none
CCc1ccc(N=C(N)N=C(N)N)cc1	none
CCCCCCn1c(C2CC(=O)N(c3ccccc3)C2)nc2ccccc21 (stereo unspecified)	none
O=C(Oc1ccc2oc(=O)sc2c1)c1ccccc1Cl	Dicer processing 7.2
CCn1ncc(Br)c1C(=O)Nc1ccc(N(C)C)cc1	none
O=c1sn(-c2ccc([N+](=O)[O-])cc2Cl)c(=O)n1C1Cc2ccccc2C1	none
CC(C)(C)NNC(=S)Nc1cccc(C(F)(F)F)c1	none
CS/C(=N/S(=O)(=O)c1ccccc1)NNC(=O)c1ccc(Cl)cc1	none
